Source: the supplement of paper PMC3334620
The full ranking holds about 33,000 sequences; the median of “E-score (-0.5 to 0.5)” is about -0.036, and the highest 2% start at about 0.37. Only a selection was taken, and the highest values are over-represented in it overall.

What follows are sequences tested against T1, Yer064c (UniProt P40041) (assay: PBM E-score (8-mer binding enrichment) (E-score (-0.5 to 0.5)); higher = stronger / more preferred TF binding). Settings: protein concentration: 200 nM; construct: GST-full length.
T1 sequence: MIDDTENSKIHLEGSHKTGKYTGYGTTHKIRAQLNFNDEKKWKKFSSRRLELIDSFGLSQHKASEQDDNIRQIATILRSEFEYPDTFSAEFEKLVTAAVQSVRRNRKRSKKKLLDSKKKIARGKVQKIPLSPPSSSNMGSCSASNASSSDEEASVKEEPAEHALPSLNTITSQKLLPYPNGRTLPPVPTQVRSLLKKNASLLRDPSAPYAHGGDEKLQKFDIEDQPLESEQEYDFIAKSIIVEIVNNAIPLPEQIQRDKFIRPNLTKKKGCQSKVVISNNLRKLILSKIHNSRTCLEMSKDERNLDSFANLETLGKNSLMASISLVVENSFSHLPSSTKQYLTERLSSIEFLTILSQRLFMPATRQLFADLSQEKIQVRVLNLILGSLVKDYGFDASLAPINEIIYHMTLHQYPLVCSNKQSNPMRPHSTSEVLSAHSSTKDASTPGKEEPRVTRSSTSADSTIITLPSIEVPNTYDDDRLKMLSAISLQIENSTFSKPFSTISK
Summary of the method: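 Universal all-10-mer Agilent arrays, double-stranded by primer extension on fresh or once-stripped slides, were probed with about 100-200 nM GST-tagged yeast transcription factors made by PURExpress. Fluorescent anti-GST detected bound protein, and masliner normalised the scans. E-scores from the Universal PBM Analysis Suite were given to each ungapped eight-base word pooled with its reverse complement.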

Point of comparison: ATGACCGG, “PBM E-score” value -0.128. Against it:
- GAGTCGTA — higher, 0.453
- CAGTCGGC — higher, 0.122
- GAGTCGGA — higher, 0.395
- CAGTCGTA — higher, 0.265
- AAGTCGTA — higher, 0.328
- AAGTCGGC — higher, -0.0537
- CAACACAG — higher, 0.0802
- GAAAATAA — higher, 0.133
- TGACGACA — higher, 0.102
- CATCGCAC — lower, -0.211
- ATGCAAGA — higher, 0.139
- CGCTCATC — higher, 0.0112
- CAAGCCGG — higher, -0.108
- ACATTCTA — higher, 0.0824
- AGGATTCG — higher, -0.0455
- ATGATTCG — higher, 0.437
- AGGATTCA — higher, 0.24
- ACGATTCA — higher, 0.298
- AAGATTCG — higher, 0.205
- GAGATTCA — higher, 0.238
- GTGATTCA — higher, 0.474
- AAGATTCA — higher, 0.37
- GGGATTCA — higher, 0.147
- ACGATTCG — higher, 0.0252
- ATGATTCA — higher, 0.49
- GTGATTTA — higher, 0.35
- CGCGCCCC — lower, -0.271
- CAACCTGC — higher, -0.127
- CCGTAATA — higher, 0.0217
- ACTCAGCT — higher, 0.216
- ACCGGAAG — higher, -0.0509
- GATGCTCC — lower, -0.345
- AACAACCA — higher, 0.13
- ATGGGGAC — lower, -0.14
- CGAAATCA — higher, 0.309
- CCGCGGAC — higher, -0.0248
- CGTGGAGC — higher, -0.124
- CCACCCCA — higher, -0.0763
- AATATATC — higher, -0.0361
- ATGATTCC — higher, 0.456
- CTGATTCC — higher, 0.301
- AGGATTCC — higher, 0.0611
- CTGATTCA — higher, 0.45
- CAGATTCA — higher, 0.157
- CGGATTCA — higher, 0.194
- CTCGGCCC — lower, -0.206
- GTGAATGA — higher, 0.14
- CTGAATCA — higher, 0.455
- ATGAATCC — higher, 0.253
- CTGAATCC — higher, 0.235
- ATGAATCA — higher, 0.48
- CTGAATTA — higher, 0.0399
- GTGAATAA — higher, 0.0323
- ATGAATCG — higher, 0.355
- GTGAATCA — higher, 0.48
- CTAAGGTA — higher, 0.105
- GTTTATTA — higher, 0.148
- CGATGTGA — higher, 0.103
- ACATCACA — higher, -0.0462
- GCGTGAAA — higher, -0.106
- CTGACGGA — higher, -0.0463
- GGGTAAAC — higher, 0.0204
- GTCTGTCA — higher, -0.107
- GACTCCGC — higher, 0.406
- TACTCCGA — higher, 0.0904
- AACTCCGA — higher, -0.0453
- CACTCCGC — higher, -0.0571
- GACTCCGA — higher, 0.417
- AACTCCGC — higher, -0.0186
- GTGCACCA — lower, -0.178
- AGGTAGTG — higher, -0.0767
- AGGTAGTA — higher, 0.0729
- CGGTAGGC — lower, -0.178
- CGGTAGTC — higher, 0.409
- CGGTAGTA — higher, 0.0891
- AGGTAGTC — higher, 0.407
- CTTCAGGA — higher, 0.00919
- CATTCACA — higher, -0.00304
- CATTCACG — higher, 0.0972
- CATTCACC — lower, -0.166
- GATTCACA — higher, 0.375
- AATTCACC — higher, -0.0422
- GATTCACC — higher, 0.372
- CGATAGAC — higher, 0.00233
- CGCCTTTA — higher, 0.0724
- ATATCTCA — higher, 0.0798
- CTTGGGAA — higher, 0.0531
- ATTCCTAA — higher, 0.183
- GATGATCA — higher, 0.323
- ATTGATTA — higher, 0.286
- AATGATGA — higher, 0.289
- AATGATAA — higher, 0.0741
- AATTATGA — higher, 0.248
- GATGATGA — higher, 0.256
- AATGATTA — higher, 0.449
- GTTGATTA — higher, 0.381
- GATTATGA — higher, 0.38
- GATGATTA — higher, 0.47
- CTTGATTA — higher, 0.303
- GATTATGC — higher, 0.112
- AACCGCAG — higher, -0.0549
- ATCAACTA — higher, 0.23
- AGTGAAAT — higher, 0.143
- ACCTCCCT — higher, -0.107
- CCGGTTAA — higher, -0.0828
- CCCGAGGG — higher, -0.0969
- ACTGATTA — higher, 0.343
- GCTGATTA — higher, 0.392
- CCTGATTA — higher, 0.344
